Screens from PubChem.
Shown are actives, neighbours in structure and some others; about 9.2% of the full set was active somewhere.
FLuc counter = inhibits or activates purified firefly luciferase, miR-21 counter-screen; AID 588342; Potency, µM (titrated, usually from 57.5 µM), for the others: at the top dose activity change, negative = inhibition, actives largely listed as inhibitors; 360,000 compounds, 6.9% hits; P08659; purified FLuc, Km substrates, luminescence inhibition;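 further: plate controls were vehicle for no effect and reference inhibitor for full effect; nearly all actives have a fitted effect of over 55% in size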
Target sequence (P08659 whole entry, looked up): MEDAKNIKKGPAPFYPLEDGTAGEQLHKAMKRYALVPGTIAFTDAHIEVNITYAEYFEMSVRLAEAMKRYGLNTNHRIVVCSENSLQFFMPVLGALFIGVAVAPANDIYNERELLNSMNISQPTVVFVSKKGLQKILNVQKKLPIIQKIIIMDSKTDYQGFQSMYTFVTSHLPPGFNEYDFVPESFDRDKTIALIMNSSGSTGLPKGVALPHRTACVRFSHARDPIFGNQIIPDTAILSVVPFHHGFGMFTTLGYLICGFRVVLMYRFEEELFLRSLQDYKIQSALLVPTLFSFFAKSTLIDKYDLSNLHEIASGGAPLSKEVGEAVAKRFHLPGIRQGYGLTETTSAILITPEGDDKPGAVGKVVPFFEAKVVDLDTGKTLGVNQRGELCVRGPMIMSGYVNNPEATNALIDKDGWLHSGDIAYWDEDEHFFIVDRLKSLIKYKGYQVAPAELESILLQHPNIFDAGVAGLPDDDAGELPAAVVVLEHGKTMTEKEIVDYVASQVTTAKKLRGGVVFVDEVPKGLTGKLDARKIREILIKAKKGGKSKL
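Purified P. pyralis luciferase, 10 nM final, with Km-level 10 uM D-luciferin and 10 uM ATP in 50 mM Tris acetate pH 7.5, 10 mM Mg acetate, 0.01% Tween-20, 0.05% BSA; 6-point qHTS titration about 60 µM downward; luminescence read.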
ELG1 genotox = genotoxicity induction in ELG1-luciferase HEK293T cells. HEK293T ELG1-luciferase reporter, luminescence, 16 h. Potency, µM (titrated, usually from 46 µM), for the others: at the highest dose activity change, positive = activation, actives largely listed as activators. 330,000 compounds, 1.3% hits; further: % of control where 0% means no effect; nearly all actives have a fitted effect of over 60% in size
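Step 1: seed 2,000 HEK293T ELG1-luciferase cells per well. Step 2: add compound or DMSO, incubate 16 hr at 37 °C. Step 3: ONE-Glo, 30 min at room temperature, read luminescence.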
ELG1 DNA repair = inhibitors of ELG1-dependent DNA repair in HEK293T cells; 330,000 compounds, 2.3% hits; HEK293T ELG1-luciferase reporter, luminescence, 16 h; DNA damage induced by 5-fluorouridine; AID 504467; Potency, µM (series often up to 46.1 µM), for inactives: top-dose activity change, negative = inhibition, most hits filed as inhibitors; further: on the % scale 0 is the no-effect control and ±100 the full control effect; nearly all actives have a fitted effect of over 55% in size
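DMSO vehicle served as the neutral condition. Each well held 2,000 cells given 5-fluorouridine plus compound; after 16 hr at 37 °C/5% CO2, ONE-Glo was added and luciferase measured 30 min later.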
NPC1 prom act = activators of NPC1 promoter; Huh7 NPC1 promoter luciferase reporter, 24 h; 320,000 compounds, 2.4% hits; Potency, µM (series often up to 9.22 µM), for inactives: at the top dose activation, hits mostly activators; AID 485313; further: % of control where 0% means no effect; nearly all actives have a fitted effect of over 60% in size
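Stable NPC1-promoter luciferase Huh7 line; cpd (DMSO) 24 h, 37 °C, 5% CO2; Amplite luciferase reagent 10 min RT; luminescence readout. qHTS format.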
SMN2 splice enh = enhancers of SMN2 splice variant expression; HEK293 SMN2-luciferase splicing reporter, luminescence, 30-36 h; Potency, µM (titrated, usually from 46.1 µM), for inactives: at the highest dose activity change, positive = activation, most hits filed as activators; 210,000 compounds, 2.8% hits; further: % of control where 0% means no effect; nearly all actives have a fitted effect of over 55% in size
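HEK293 cells carry an SMN2 […]–luciferase reporter in which exon 7 inclusion puts luciferase in frame. Cells were plated 10-12 h before compound addition, then incubated 30-36 h at 37C. ONE-Glo luminescence was read; sodium butyrate at 4.5 mM final served as control.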
Rab9 prom act = Rab9 promoter activation; 320,000 compounds, 2.8% hits; Huh7 Rab9 promoter-luciferase reporter, luminescence, 24 h; AID 485297; Potency, µM (series often up to 9.22 µM), for inactives: at the highest dose activation, negative = inhibition, usual class: activators; further: % of control where 0% means no effect; nearly all actives have a fitted effect of over 60% in size
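Luminescence from Amplite-detected luciferase (10 minutes, ambient) reports Rab9 promoter activation. Before that, stable Rab9-luciferase Huh7 cells (1500/well, reduced-serum OP-MEM I plus 10% FBS) were exposed to compound for 24 hours at 37C.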
The depositor's hits bear a star; ? = inconclusive; / = no result shown. The call rests on the fitted dose curve; in most records, active means well fitted curve in the direction sought with a large enough effect; inconclusive means small, poorly fitted or top-dose-only effect, or another doubt; inactive means no such curve, though single readings can be large; an effect the other way counts as inactive or inconclusive. Potency means the concentration at half of the fitted maximal effect.

SMILES	FLuc counter	ELG1 genotox	ELG1 DNA repair	NPC1 prom act	SMN2 splice enh	Rab9 prom act
Cn1nc(C(=O)NNC(=O)c2ccc(Cl)cc2)ccc1=O	?	10%	25%	2%	/	0%
CCn1nc(C)c(Br)c1-c1nc(-c2cccc(C)c2)no1	?	0%	1%	2.5µM*	/	27%
Cc1cc(C(=O)N/N=C\c2cc(C(C)(C)C)c(O)c(C(C)(C)C)c2)n[nH]1	1%	-39%	-19%	-3%	/	0%
COc1cc(C2CC(=O)Oc3cc(C)cc(C)c32)cc(OC)c1OC (stereo not given)	/	4%	12%	/	/	/
O=C(Nc1ccccc1NC(=O)NC1CCCCC1)NC1CCCCC1	?	-31%	11%	-5%	-78%	-7%
O=S(=O)(CCc1ccccc1)c1nnnn1-c1ccc(F)cc1Br	/	/	/	/	12%	/
O=C(Nc1cccc(S(=O)(=O)NC2=NCCC2)c1)c1cc(Cl)ccc1[N+](=O)[O-]	1%	0%	?	-1%	/	-2%
Cc1ccc(C(=O)Nc2nc(C)c(C)s2)o1	6.7µM*	?	?	?	14µM*	3.2µM*
CCc1ccc(NC(=S)Nc2cc(OC)c(NC(=O)C(C)C)cc2OC)cc1	-19%	0%	-1%	1%	/	-8%
COc1ccc[nH]c1=O	-2%	0%	16%	-1%	-12%	-2%
N#Cc1ccsc1NC(=O)CCN1CCN(C(c2ccccc2)c2ccccc2)CC1	0%	-35%	-21%	3%	/	3%
COCCn1c(C)cc(C(=O)COC(=O)c2cc3c(s2)CCC3)c1C	11µM*	?	?	3.5µM*	-8%	4µM*
CC(C)C[C@@H](COc1ccccc1)N1CCN(C)CCC1=O	2%	2%	0%	1%	/	-9%
CSc1ccc(Cc2ccc(Cl)cc2Cl)nn1	17µM*	12%	?	28%	-11%	?
COc1ccc(CNC(=O)c2ccc3c(c2)nc2n3CCCCC2)cc1	17µM*	/	/	/	/	/
COc1cccc(C(C(=O)NCC2CCCO2)N(C(=O)Cn2nnc3ccccc32)c2ccc(NC(C)=O)cc2)c1OC (stereo not given)	-4%	4%	10%	0%	/	-6%
CC1=NNC(=O)/C1=C\c1cn(-c2ccccc2)nc1-c1ccc(Cl)cc1	0%	-20%	9.2µM*	-48%	-90%	-51%
COc1ccc(CNC(=O)CN2N=C(c3ccccc3)CCC2=O)c(OC)c1	2%	/	/	/	/	/
Cc1ccc(-c2nn3c(C)nnc3c3ccccc23)cc1S(=O)(=O)NC(C)c1ccccc1 (stereo not given)	2%	0%	?	-6%	-3%	-1%
COc1ccc(CCN2C(=O)c3cccnc3C2=O)cc1OC	-1%	0%	7%	-3%	-10%	7%
Nc1ccc2oc(CCc3ccccc3)nc2c1	9.5µM*	?	?	2.5µM*	18µM*	0.71µM*
S=C(c1ccc(-c2ccc(Cl)cc2Cl)o1)N1CCCC1	11µM*	10%	15%	?	/	?
NC(=O)c1ccccc1NC(=O)COc1ccc2c(c1)OCO2	4.8µM*	?	?	2.5µM*	/	3.5µM*
COc1ccc(NC(=O)c2cc3c(=O)n(Cc4ccco4)ccc3nc2C)c(OC)c1	-6%	/	/	/	/	/
O=C(NCC(c1cccs1)N1CCOCC1)c1cn(-c2ccccc2)nc1-c1ccccc1 (stereo not given)	-27%	-9%	?	-3%	/	-6%
SMILES	FLuc counter	ELG1 genotox	ELG1 DNA repair	NPC1 prom act	SMN2 splice enh	Rab9 prom act
CCOC(=O)Cn1c(=O)c(-c2cc(Br)ccc2N)nc2ccccc21	4%	0%	-4%	-7%	/	1%
CC(=O)Nc1cc(NC(C)=O)cc(C(=O)NCC2(N3CCOCC3)CCCCC2)c1	1%	-1%	15%	-2%	/	-5%
c1ccc(CN2OCC3Cn4c(nc5ccccc54)C32)cc1 (stereo not given)	-1%	3%	?	-3%	/	-5%
Cn1c(SCc2ccccc2)nnc1-c1ccc2c(c1)OCO2	?	18µM*	?	?	22µM*	?
CCCCc1ccc(N=N/C(C(=O)Nc2cc(OC)c(NC(C)=O)cc2OC)=C(/C)O)cc1	5%	0%	3%	0%	-9%	-6%
c1ccc2nc(-c3nc4ccccc4[nH]3)ccc2c1	0.3µM*	/	?	2.8µM*	0.4µM*	0.63µM*
O=C(c1cc(-c2ccccc2Cl)nc2ccccc12)N1CCC1	-2%	-1%	-1%	-8%	/	-2%
Cc1onc(-c2ccccc2)c1C(=O)OCC(=O)NCc1ccc(F)cc1	2%	0%	?	0%	-2%	-2%
Cc1ccc2nc(C)/c(=N\O)c(C)nc2c1	?	?	?	2%	4%	-6%
CC(C)(C)c1csc(NC(=O)c2ccc(Br)o2)n1	27µM*	-6%	?	?	/	?
Cc1cc(NC(=O)c2cccc(F)c2)ncc1NC(=O)c1ccco1	11µM*	3.7µM*	?	1.3µM*	14µM*	2µM*
O=C(CCC1CCCN(C(=O)c2ccc3c(c2)OCCO3)C1)NCc1ccccc1F (stereo not given)	17µM*	?	?	26%	/	2.8µM*
Cc1oc(=O)c(NC(=O)c2ccccc2)cc1C(=O)c1ccccc1	15µM*	?	?	?	26%	2.2µM*
CCc1cccc(CC)c1N(COC)C(=O)Cn1nnc2ccccc21	-1%	-2%	-13%	-1%	27%	4%
CCCCCC(=O)Nc1cccc(C2=NOC3(C2)C[C@@H](C(N)=O)N(C(=O)c2cc([N+](=O)[O-])cc([N+](=O)[O-])c2C)C3)c1 (stereo not given in full)	-17%	-1%	?	-5%	/	-4%
Cc1ccccc1C(=O)O/N=C1\CCS(=O)(=O)c2sccc21	0.6µM*	12µM*	?	?	16%	?
CCC(=O)Nc1ccc(C(=O)COC(=O)Cc2ccsc2)cc1	11µM*	1%	17%	-5%	/	3%
CCOc1cc(-c2cc(-c3ccc(C)cc3)nc(N)c2C#N)ccc1O	-16%	-5%	16µM*	-2%	?	-7%
O=C(Nc1ccc(-c2nc3cc(NC(=O)c4ccccc4F)ccc3o2)cc1)c1ccccc1F	-2%	/	/	/	/	/
Cc1cc(C)nc(NC(=O)NC(=O)c2ccccc2)n1	2%	0%	-3%	-2%	/	-1%
CCCN(CCC)Cc1c(C(=O)N/N=C/C(C)=C\c2ccco2)nnn1-c1nonc1N	-3%	-5%	21µM*	-7%	/	2%
COCCn1c(C)cc(C(=O)COC(=O)CCN2C(=O)c3ccccc3C2=O)c1C	?	1%	8%	0%	5%	-3%
